Source: PubChem BioAssay (National Center for Advancing Translational Sciences (NCATS))
This is a sample that favours compounds with a hit; in the whole collection about 7.9% have one here.
HT1080-NT tox: kills 2HG-producing HT-1080-NT fibrosarcoma cells; actives 1.6% (n = 360,000); HT-1080-NT fibrosarcoma viability, CellTiter-Glo ATP luminescence, 48 h; Potency, µM (top dose mostly 46.1 µM), inactives show top-dose activity, negative = less viability, hits mostly cytotoxic; AID 686970;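 also: NT is the 2HG producing partner of a matched IDH1 knockdown line; 0% = DMSO-treated cells and -100% = media-only wells without cells; nearly all actives have a fitted effect of over 55% in size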
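Viability by CellTiter-Glo luminescence after 48 h compound exposure at 37C of HT-1080-NT cells (750/well, RPMI, 5% FBS). % activity scaled between DMSO wells and medium-only wells, then curve-fitted and categorized by curve class.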
KB-V1 cytotox: KB-V1 MDR subline cytotoxicity; KB-V1 MDR cells viability, CellTiter-Glo, 72 h; Potency, µM (top dose mostly 46.1 µM), most hits filed as cytotoxic; actives 3.4% (n = 400,000); also: % is scaled to controls: 0 for no effect and ±100 for the full control effect; nearly all actives have a fitted effect of over 60% in size
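Cells of the MDR subline KB-V1 are plated, dosed with compound at multiple concentrations, and incubated 72 h at 37 degrees C; CellTiter-Glo is then added and luminescence read after 10 min.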
SW480 rereplic: inducers of DNA re-replication in SW480 colon cancer cells; SW480 DNA re-replication, Hoechst DNA content imaging, 48 h; Potency, µM (doses to about 46.1 µM), for inactives: at the highest dose re-replication activation, actives largely listed as activators; actives 1.8% (n = 340,000); also: % of control where 0% means no effect; nearly all actives have a fitted effect of over 55% in size
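Image-based DNA-content assay: after two days of treatment, nuclei were labelled with the DNA dye Hoechst and imaged, and hits were compounds raising the count of nuclei showing high fluorescence intensity.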
HT1080 IDH1KD tx: HT-1080 IDH1 knockdown cell toxicity (counter line); actives 2% (n = 360,000); Potency, µM (top dose mostly 46.1 µM), inactives show at the highest dose activity, negative = toxicity, actives largely listed as cytotoxic; HT-1080 IDH1 knockdown viability, ATP luminescence, 48 h; AID 686971;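 also: 0% = DMSO wells and -100% = cell-free medium wells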
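Assay cells: HT-1080 with IDH1 knockdown, 750 per well, RPMI/5% FBS. Exposure: 48 h at 37 °C following 2 h pre-incubation. Read: CellTiter-Glo luminescence; fitted concentration-response, curve class assigned.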
MCF10A rereplic: inducers of DNA re-replication in MCF 10A breast cells | MCF 10A DNA re-replication, Hoechst nuclear intensity, 48 h | actives 2.9% (n = 350,000) | AID 624296 | Potency, µM (doses to about 46.1 µM), without a hit: at the highest dose activity, positive = re-replication, usual class: activators; also: % of control where 0% means no effect; nearly all actives have a fitted effect of over 50% in size
KB-3-1 tox: KB-3-1 parental cell cytotoxicity; actives 1.4% (n = 400,000); Potency, µM (top dose mostly 46.1 µM), hits mostly cytotoxic; KB-3-1 viability, CellTiter-Glo ATP luminescence, 72 h; also: % is scaled to controls: 0 for no effect and ±100 for the full control effect; nearly all actives have a fitted effect of over 60% in size
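Using CellTiter-Glo luminescence, growth of non-resistant KB-3-1 adenocarcinoma cells is assessed 72 h after pin-tool compound addition at 37 °C. Normalized responses across the concentration series yield fitted curves.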
An asterisk follows results filed as active; i = inactive; u = inconclusive; x = no result given; ! = not active in a repeat; [ ] = dose if it differs, or a comment. Calls follow the shape of the dose curve; as a rule, active = well fitted curve in the direction sought with a large enough effect; inconclusive = small, poorly fitted or top-dose-only effect, or another doubt; inactive = no such curve, though single readings can be large; an effect the other way counts as inactive or inconclusive. Potency is read from the fitted curve at half-maximal effect.

SMILES | HT1080-NT tox | KB-V1 cytotox | SW480 rereplic | HT1080 IDH1KD tx | MCF10A rereplic | KB-3-1 tox
CCOc1cccc(=NC2CCCCC2)c2c(C)n(C)c(C)c12 | 21µM* | u | 3%[9.22 µM] | 13µM* | -1% | 18µM*
C[C@]12CC[C@H]3[C@@H](CCC4=CC(=O)CC[C@@]43C)[C@@H]1CC[C@@H]2C(=O)CO | u | 8.2µM* | u | -23% | u | u
CC1(C)C(C=C(Cl)Cl)C1C(=O)OCc1cccc(Oc2ccccc2)c1 (stereo unspecified) | u | i | -48% | -1% | 0.0052µM*! | i
CC(=O)C1C(N2CC2)CC2C3CCC4=CC(=O)CCC4(C)C3CCC21C (stereo unspecified) | -1% | u | u | -14% | 16µM* | u
COc1cccc(NP(=O)(Oc2ccccc2Cl)Oc2ccccc2Cl)c1 | 21µM* | u | 4% | u | u | i
Cc1noc(C)c1C(=O)N1CCC2(CC1)Oc1ccc(F)cc1C(=O)C21CC(c2ccc(Cl)cc2)=NO1 (stereo unspecified) | -4% | i | u | -1% | 4% | i
O=c1[nH]c(=S)n(C2CC2)c(O)c1/C=N/Nc1ccccc1 | u | i | 0% | 2.3µM* | u | i
NC(Cc1ccc(Cl)cc1)c1csc(Nc2cnccn2)n1 (stereo unspecified) | u | i | x | u | x | i
COCCNC(=O)c1c(N)n(Cc2ccco2)c2nc3ccccc3nc12 | -28% | i | -1% | u | -7% | i
COCCCNC(=O)c1c(NC(=O)c2ccccc2Cl)n(Cc2ccccc2)c2nc3ccccc3nc12 | 18% | 2.6µM* | 10µM* | 0% | u | i
O=C(COc1ccccc1Cl)N1CCN(CCc2ccncc2)CC1 | x | i | x | x | x | i
CCOC(=O)C1(c2ccccc2)CCN(CCC(=O)Nc2ccccc2OC)CC1 | -4% | i | -27% | 4% | -1% | i
CC12CCC(=O)C=C1CCC1C2C(O)CC2(C)C(O)CCC12 (stereo unspecified) | -9% | u | -11% | 0% | -6% | u
COC(=O)[C@]12OC[C@]34C([C@@H](O)[C@@H]1O)[C@]1(C)CC(=O)C(O)=C(C)[C@@H]1C[C@H]3OC(=O)[C@H](O)[C@@H]24 (stereo partly specified) | u | i | -64% | u | 15µM* | u
O=c1[nH]c(=S)n(C2CC2)c(O)c1/C=N/Nc1cccc2ccccc12 | -1% | i | -88% | -9% | -1% | i
O=P(Nc1cccnc1)(Oc1ccccc1)Oc1ccccc1 | -5% | i | -3% | 0% | -1% | i
COc1ccccc1-n1c(O)c(C=Nc2c(C)n(C)n(-c3ccccc3)c2=O)c(=O)[nH]c1=O | 9% | i | 23µM* | 0%[9.24 µM] | u | i
CCOC(=O)[C@]12Cc3c(cc(OC)c(OC)c3OC)[C@H]1N(C)C(=O)c1ccccc12 | 11% | i | x | 1% | x | u
COc1ccc(CC(N)c2csc(NC(=O)Nc3ccccc3Oc3ccccc3)n2)cc1 (stereo unspecified) | 15µM* | i | x | u | x | i
C=CC[C@@H](CC/C=C/C=C/CC/C=C\[C@@H]1CSC([C@@H]2C[C@@H]2C)=N1)OC | 2.3µM* | i | 1.2µM* | 2.1µM* | 0.73µM* | i
COC1=C(C)C(=O)c2c(c(COC(N)=O)c3n2C[C@@H]2[C@@H]3N2C)C1=O (stereo partly specified) | x | u | x | x | x | i
COC1CCC(OC2CC(C3(C)CCC4(CC(O)C(C)C(C(C)/C=C(\C)C(=O)C(C)CC(C)C(=O)O)O4)O3)OC3(OC(C4OC(O)(CO)C(C)CC4C)CC3C)C2C)OC1C (stereo unspecified) | 13µM* | i | u | 3.7µM* | 1.5µM* | u
